In PubChem BioAssay AID1159580 (chemical genetic matrix, 2015):
Screen size: about 5,500 compounds; about 2,000 (36%) were called active. Inconclusive results (about 18%) are left out. Cut-off read from the data, not from the text of the source: active = normalized growth mostly below about 0.91 (no sharp cut-off); inconclusive = no clear call, values can overlap the other calls; inactive = mostly above about 0.92. This is one part of the list.

Assay: chemical genetic growth profiling, strain panel (AID 1159580);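 note: tested at 20 µM; growth read once vehicle control cultures reached saturation at 30 °C; 1 = growth at the plate median or of vehicle wells; lower values mean less growth of the strain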
Details: growth OD

Measured: normalized growth

CCn1cc(C(=O)O)c(=O)c2cc(F)c(N3CCNCC3)nc21
inactive: S. cerevisiae deletion strains, locus YJR066W, strain TOR1, stronger effect = lower value 0.976 | S. cerevisiae deletion strains, locus YJR075W, strain HOC1, stronger effect = lower value 1.01 | S. cerevisiae deletion strains, locus YKL009W, strain mrt4, stronger effect = lower value 1.01 | S. cerevisiae deletion strains, locus YKL068W, stronger effect = lower value 1.01 | S. cerevisiae deletion strains, locus YKL085W, strain MDH1 (second series), stronger effect = lower value 1.01 | S. cerevisiae deletion strains, locus YKL085W, strain MDH1, stronger effect = lower value 1.01 | S. cerevisiae deletion strains, locus YKL160W, strain elf1, stronger effect = lower value 1 | S. cerevisiae deletion strains, locus YKL190W, strain CNB1, stronger effect = lower value 1.02 | S. cerevisiae deletion strains, locus YKR001C, strain vps1, stronger effect = lower value 1.02 | S. cerevisiae deletion strains, locus YKR026C, strain gcn3, stronger effect = lower value 0.989 | S. cerevisiae deletion strains, locus YKR091W, strain srl3, stronger effect = lower value 0.983 | S. cerevisiae deletion strains, locus YLL001W, strain dnm1, stronger effect = lower value 0.991 | S. cerevisiae deletion strains, locus YLL026W, stronger effect = lower value 0.992 | S. cerevisiae deletion strains, locus YLL041C, strain sdh2, stronger effect = lower value 0.964 | S. cerevisiae deletion strains, locus YLR027C, strain aat2, stronger effect = lower value 0.989 | S. cerevisiae deletion strains, locus YLR039C, strain RIC1, stronger effect = lower value 1.01 | S. cerevisiae deletion strains, locus YLR058C, strain SHM2, stronger effect = lower value 1.02 | S. cerevisiae deletion strains, locus YLR102C, strain apc9, stronger effect = lower value 1.01 | S. cerevisiae deletion strains, locus YLR113W, strain HOG1, stronger effect = lower value 1.08 | S. cerevisiae deletion strains, locus YLR221C, strain rsa3, stronger effect = lower value 0.984 | S. cerevisiae deletion strains, locus YLR258W, strain gsy2, stronger effect = lower value 0.987 | S. cerevisiae deletion strains, locus YLR262C, strain YPT6 (second series), stronger effect = lower value 0.945 | S. cerevisiae deletion strains, locus YLR262C, strain YPT6, stronger effect = lower value 1.03 | S. cerevisiae deletion strains, locus YLR268W, strain sec22, stronger effect = lower value 1.01 | S. cerevisiae deletion strains, locus YLR320W, strain mms22, stronger effect = lower value 0.999 | S. cerevisiae deletion strains, locus YLR330W, strain CHS5, stronger effect = lower value 1.01 | S. cerevisiae deletion strains, locus YLR342W, strain FKS1 (second series), stronger effect = lower value 1.03 | S. cerevisiae deletion strains, locus YLR342W, strain FKS1, stronger effect = lower value 0.981 | S. cerevisiae deletion strains, locus YLR357W, strain rsc2, stronger effect = lower value 0.897 | S. cerevisiae deletion strains, locus YLR370C, strain arc18, stronger effect = lower value 0.975 | S. cerevisiae deletion strains, locus YLR371W, strain rom2, stronger effect = lower value 1.02 | S. cerevisiae deletion strains, locus YLR384C, strain iki3, stronger effect = lower value 0.983 | S. cerevisiae deletion strains, locus YLR418C, strain cdc73, stronger effect = lower value 1.01 | S. cerevisiae deletion strains, locus YML016C, strain PPZ1, stronger effect = lower value 1.01 | S. cerevisiae deletion strains, locus YML032C, strain rad52, stronger effect = lower value 1.02 | S. cerevisiae deletion strains, locus YML120C, strain ndi1, stronger effect = lower value 0.983 | S. cerevisiae deletion strains, locus YML124C, strain tub3, stronger effect = lower value 1.01 | S. cerevisiae deletion strains, locus YMR058W, strain fet3, stronger effect = lower value 0.982 | S. cerevisiae deletion strains, locus YMR078C, strain ctf18, stronger effect = lower value 1 | S. cerevisiae deletion strains, locus YMR125W, strain sto1, stronger effect = lower value 0.973 | S. cerevisiae deletion strains, locus YMR129W, stronger effect = lower value 0.981 | S. cerevisiae deletion strains, locus YMR205C, strain PFK2, stronger effect = lower value 1.01 | S. cerevisiae deletion strains, locus YMR223W, strain ubp8, stronger effect = lower value 1.02 | S. cerevisiae deletion strains, locus YMR231W, strain pep5, stronger effect = lower value 0.991 | S. cerevisiae deletion strains, locus YMR307W, strain GAS1, stronger effect = lower value 1.02 | S. cerevisiae deletion strains, locus YNL067W, strain RPL9B, stronger effect = lower value 1 | S. cerevisiae deletion strains, locus YNL071W, strain lat1, stronger effect = lower value 0.968 | S. cerevisiae deletion strains, locus YNL153C, strain GIM3, stronger effect = lower value 0.99 | S. cerevisiae deletion strains, locus YNL183C, strain NPR1, stronger effect = lower value 0.982 | S. cerevisiae deletion strains, locus YNL209W, strain ssb2, stronger effect = lower value 0.971 | S. cerevisiae deletion strains, locus YNL233W, strain BNI4, stronger effect = lower value 0.978 | S. cerevisiae deletion strains, locus YNL248C, strain rpa49, stronger effect = lower value 0.989 | S. cerevisiae deletion strains, locus YNL250W, strain rad50, stronger effect = lower value 1.03 | S. cerevisiae deletion strains, locus YNL271C, strain bni1, stronger effect = lower value 1.02 | S. cerevisiae deletion strains, locus YNL298W, strain CLA4, stronger effect = lower value 1.01 | S. cerevisiae deletion strains, locus YNL307C, strain MCK1, stronger effect = lower value 1.02 | S. cerevisiae deletion strains, locus YNL322C, strain KRE1 (second series), stronger effect = lower value 0.976 | S. cerevisiae deletion strains, locus YNR049C, strain mso1, stronger effect = lower value 0.981 | S. cerevisiae deletion strains, locus YNR052C, strain pop2, stronger effect = lower value 1.02 | S. cerevisiae deletion strains, locus YOL006C, strain TOP1, stronger effect = lower value 1.02 | S. cerevisiae deletion strains, locus YOL012C, strain htz1 1.02 | S. cerevisiae deletion strains, locus YOL147C, strain pex11, stronger effect = lower value 1.02 | S. cerevisiae deletion strains, locus YOR001W, strain rrp6, stronger effect = lower value 0.987 | S. cerevisiae deletion strains, locus YOR061W, strain CKA2, stronger effect = lower value 1.02 | S. cerevisiae deletion strains, locus YOR069W, strain VPS5, stronger effect = lower value 1.01 | S. cerevisiae deletion strains, locus YOR070C, strain gyp1, stronger effect = lower value 0.993 | S. cerevisiae deletion strains, locus YOR080W, strain dia2, stronger effect = lower value 0.993 | S. cerevisiae deletion strains, locus YOR083W, strain WHI5, stronger effect = lower value 0.99 | S. cerevisiae deletion strains, locus YOR106W, strain vam3, stronger effect = lower value 0.988 | S. cerevisiae deletion strains, locus YOR136W, strain idh2, stronger effect = lower value 1.01 | S. cerevisiae deletion strains, locus YOR144C, strain elg1, stronger effect = lower value 1.01 | S. cerevisiae deletion strains, locus YOR184W, strain ser1, stronger effect = lower value 1.02 | S. cerevisiae deletion strains, locus YOR231W, strain MKK1, stronger effect = lower value 1.05 | S. cerevisiae deletion strains, locus YOR265W, strain rbl2, stronger effect = lower value 0.986 | S. cerevisiae deletion strains, locus YOR270C, strain vph1, stronger effect = lower value 0.991 | S. cerevisiae deletion strains, locus YOR290C, strain snf2, stronger effect = lower value 0.961 | S. cerevisiae deletion strains, locus YOR316C, strain cot1, stronger effect = lower value 1.02 | S. cerevisiae deletion strains, locus YPL051W, strain arl3, stronger effect = lower value 0.994 | S. cerevisiae deletion strains, locus YPL078C, strain atp4, stronger effect = lower value 0.984 | S. cerevisiae deletion strains, locus YPL106C, strain sse1, stronger effect = lower value 0.947 | S. cerevisiae deletion strains, locus YPL240C, strain hsp82, stronger effect = lower value 0.977 | S. cerevisiae deletion strains, locus YPL241C, strain CIN2, stronger effect = lower value 1.01 | S. cerevisiae deletion strains, locus YPL256C, strain CLN2, stronger effect = lower value 1.04 | S. cerevisiae deletion strains, locus YPR119W, strain clb2, stronger effect = lower value 1.01 | S. cerevisiae deletion strains, locus YPR141C, strain kar3, stronger effect = lower value 1.01 | S. cerevisiae deletion strains, locus YPR163C, strain tif3, stronger effect = lower value 1.03 | S. cerevisiae deletion strains, locus YPR167C, strain met16, stronger effect = lower value 1.01 | S. cerevisiae deletion strains, strain wtn01, stronger effect = lower value 1.01 | S. cerevisiae strains, strain wild type, stronger effect = lower value 1.02
